Measurements published in PubChem BioAssay (NCATS).
Results filed as inconclusive are left out. Activity calls are given as the source filed them. Unless noted, the call rests on the fitted dose curve; in most records, active means well fitted curve in the direction sought with a large enough effect; inconclusive means small, poorly fitted or top-dose-only effect, or another doubt; inactive means no such curve, though single readings can be large; an effect the other way counts as inactive or inconclusive.

Tests used:
[1] = Cell Viability - BJ (AID 421; calls by dose curve;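 further: potency means the concentration at half of the fitted maximal effect; cells exposed to compound for 40 hours at 37 °C before readout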); conditions: BJ fibroblast viability, qHTS
Procedure, shortened: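 Cytotoxicity as drop in intracellular ATP (CellTiter-Glo, 20 min RT) after 40 hr compound exposure of BJ fibroblasts at 37 °C. Titrations scaled between DMSO and 100 uM tamoxifen, Hill-fitted for AC50.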

[2] = Cell Viability - Jurkat (AID 426;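 active means dose-dependent loss of cell ATP signal giving a full or clear fitted curve, ranked by lower potency value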; further: potency means the concentration at half of the fitted maximal effect); conditions: qHTS
Procedure, shortened: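 Jurkat (Clone E6-1) cells, 5000/well in complete medium, exposed to compounds for 40 hr at 37C; intracellular ATP measured by CellTiter-Glo luminescence after 20 min at room temperature. AC50 from Hill fits.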

[3] = Cell Viability - Hek293 (AID 427;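 active means compounds whose dose-response curve shows a full or clear partial loss of cell viability, called from curve shape rather than a numeric limit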;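 further: potency means the concentration at half of the fitted maximal effect; cells exposed to compound for 40 hours at 37 °C before reading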); conditions: qHTS
Procedure, shortened: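 Luminescent ATP content (CellTiter-Glo, 20 min at room temperature) was measured after a 40 hr, 37 °C compound exposure of HEK293 cells. AC50 values came from Hill-equation fits of qHTS concentration-response data normalized to DMSO and 100 uM tamoxifen.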

[4] = Cell Viability - HepG2 (AID 433; calls by dose curve;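 further: potency means the concentration at half of the fitted maximal effect; potency for ATP loss meaning cytotoxicity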); conditions: qHTS
Procedure, shortened: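 Cytotoxicity is scored as loss of intracellular ATP in HepG2 cells exposed to compounds for 40 h. Concentration-response curves, normalized to DMSO and 100 uM tamoxifen, give AC50 values.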

[5] = Cell Viability - MRC5 (AID 434; calls by dose curve;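 further: potency means the concentration at half of the fitted maximal effect; potency reflects cytotoxicity seen as loss of intracellular ATP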); conditions: MRC5 lung fibroblast viability, qHTS
Procedure, shortened: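 MRC5 normal human lung fibroblasts (1500/well) were treated with compounds for 40 hr at 37 °C in complete medium, and viable cells were measured as intracellular ATP by CellTiter-Glo luminescence. AC50 came from Hill fits, normalized to DMSO and 100 uM tamoxifen.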

[6] = Cell Viability - SK-N-SH (AID 435; calls by dose curve;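 further: potency means the concentration at half of the fitted maximal effect; compound exposure lasted 40 h at 37 °C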); conditions: SK-N-SH neuroblastoma cell viability qHTS
Procedure, shortened: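 Cells seeded at 1500 per well and incubated 5 hr at 37 °C. Compound added, then 40 hr at 37 °C. CellTiter-Glo added, 20 min at room temperature, luminescence read.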

[7] = molecular target: Mitogen-activated protein kinase 10 (Mus musculus) (UniProt Q61831); assay: JNK3 AlphaScreen Assay (AID 530; active means well fitted curve in either direction with a large enough effect, not every such curve was filed as active;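 further: kinase came from lysate of stimulated human HepG2 cells; signal reports phosphorylation of biotinylated GST-cJun 1-79 at Ser73 with 10 µM ATP; on the % scale 0 is the no-effect control and ±100 the full control effect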); conditions: JNK3 lysate, c-Jun phosphorylation; series mostly up to 57.1 µM
Procedure, shortened: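 Inhibitors reduce antibody binding to phosphorylated biotin-cJun, lowering AlphaScreen luminescence. Lysates from HepG2 cells pre-activated by IL-1beta plus TNF-alpha supplied JNK3; compounds were titrated.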

[8] = Cell Viability - N2a (AID 540); conditions: N2a mouse neuroblastoma cell viability; at 92.2 µM (top of the series);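 further: plate controls were DMSO alone for no effect and tamoxifen control for full effect; nearly all actives have a fitted effect of over 45% in size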
Procedure, shortened: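 Mouse neuroblastoma N2a cells, 1500/well, exposed to compounds 40 h at 37 °C in complete medium. Viability measured as cellular ATP by CellTiter-Glo luminescence; AC50 from Hill fits of concentration-response.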

[9] = Cell Viability - NIH 3T3 (AID 541); conditions: NIH 3T3 cell viability, qHTS; activity change, negative = cytotoxicity: at 92.2 µM (top of the series);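 further: plate controls were DMSO alone for no effect and tamoxifen positive control for full effect; nearly all actives have a fitted effect of over 25% in size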
Procedure, shortened: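 Mouse NIH 3T3 fibroblasts, 1000 cells/well, rested 5 hr at 37 °C, then exposed to compound for 40 hr at 37 °C in complete medium. Viability read as intracellular ATP by CellTiter-Glo luminescence; AC50 from Hill-equation fits of concentration-response data.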

[10] = Cell Viability - HUV-EC-C (AID 542); conditions: HUV-EC-C endothelial cell viability, qHTS; series mostly up to 92.2 µM; further: on the % scale 0 is the no-effect control and ±100 the full control effect; nearly all actives have a fitted effect of over 35% in size
Procedure, shortened: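 HUV-EC-C human vascular endothelial cells, 1000/well, exposed to compound for 40 hr at 37 °C in complete medium. Intracellular ATP was read by CellTiter-Glo luminescence. AC50 came from Hill-equation fits of concentration-response data.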

[11] = Cell Viability - H-4-II-E (AID 543); conditions: H-4-II-E rat hepatoma viability; series mostly up to 92.2 µM; further: on the % scale 0 is the no-effect control and ±100 the full control effect; nearly all actives have a fitted effect of over 35% in size
Procedure, shortened: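 Rat hepatoma H-4-II-E cells, 1500 per well, treated 40 h at 37 °C in complete medium. Cellular ATP read by CellTiter-Glo luminescence; AC50 from Hill fits of concentration-response.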

[12] = Cell Viability - Renal Proximal Tubule (AID 545); conditions: renal proximal tubule cells viability; at 91.7 µM (top of the series), primary cells of rat origin unless noted; further: nearly all actives have a fitted effect of over 40% in size
Procedure, shortened: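 Cytotoxicity is scored as a concentration-dependent drop in cellular ATP in primary rat renal proximal tubule cells exposed for 40 hr. AC50 derives from Hill modelling.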

[13] = Cell Viability - Mesenchymal (AID 546); conditions: mesenchymal cells viability, qHTS; series mostly up to 91.7 µM;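 further: cells exposed to compound for 40 hours before reading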
Procedure, shortened: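 Normal human renal glomerulus-derived kidney mesenchymal cells, 1000 per well in complete medium, were treated with compounds for 40 hr at 37 °C. Viability was read as intracellular ATP by CellTiter-Glo luminescence; AC50 values came from Hill-equation fits of qHTS concentration-response data.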

[14] = Cellular Toxicity (caspase-3) HepG2 (AID 654); conditions: HepG2 caspase-3 activation, luminescence, 0% = DMSO only, 100% = tamoxifen; series mostly up to 92.2 µM;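 further: cells exposed to compound for 16 hours before reading; 0% = DMSO alone and 100% = caspase signal from 100 µM tamoxifen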
Procedure, shortened: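 HepG2 cells (1500/well) were treated 16 h at 37 °C in complete medium, then caspase 3/7 activity was read by Caspase-Glo luminescence. Data were normalized to DMSO and 100 uM tamoxifen; AC50 came from Hill-equation fits of qHTS concentration-response.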

[15] = Cellular Toxicity (caspase-3) Jurkat (AID 655); conditions: Jurkat caspase-3 activation, luminescence, DMSO = 0%, tamoxifen = 100%; at 92.2 µM (top of the series);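 further: cells exposed to compound for 16 h at 37 °C before reading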
Procedure, shortened: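 Caspase 3/7 activation is scored as increased luminescence in Jurkat cells cultured with compound for 16 hours in complete medium. AC50 values come from Hill fits of qHTS concentration-response data normalized to DMSO and 100 uM tamoxifen controls.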

[16] = Cellular Toxicity (caspase-3) HUV-EC-C (AID 656); conditions: HUV-EC-C cells, caspase-3 activation (apoptosis), vehicle = 0, 100 µM tamoxifen = 100%; series mostly up to 92.2 µM
Procedure, shortened: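 Read-out: luminescence proportional to caspase 3/7 activity, measured 20 min after adding Caspase-Glo 3/7 reagent. Cells (HUV-EC-C) had received compound for 16 hr at 37°C. Increases relative to DMSO and 100 uM tamoxifen gave concentration-response AC50 values.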

[17] = Cellular Toxicity (caspase-3) SHSY5Y (AID 657); conditions: SH-SY5Y caspase-3 activation, DMSO zero, 10 µM staurosporine = 100%; series mostly up to 91.7 µM
Procedure, shortened: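 Cells plated and incubated 5 h at 37 °C, dosed over a concentration range, incubated 16 h, then given Caspase-Glo 3/7 reagent for 1 h at room temperature before luminescence reading. Staurosporine (10 uM) defined full stimulation.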

[18] = Cellular Toxicity (caspase-3) BJ (AID 658); conditions: BJ fibroblasts, luminescence, normalized: DMSO 0%, staurosporine 100%; series mostly up to 91.7 µM
Procedure, shortened: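 Luminescent aminoluciferin-substrate cleavage reports caspase 3/7 activity in normal human BJ fibroblasts after 16 hr compound exposure at 37 °C. Normalized to DMSO (basal) and 10 uM staurosporine (100%); AC50 from Hill fit of concentration-response.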

[19] = Cellular Toxicity (caspase-3) MRC-5 (AID 659); conditions: MRC-5 cells, luminescence, normalized: DMSO 0%, 10 µM staurosporine 100%; series mostly up to 91.7 µM
Procedure, shortened: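 Luminescence from caspase-cleaved aminoluciferin substrate (Caspase-Glo 3/7, 1 hr RT) reports caspase 3/7 activity in MRC-5 lung fibroblasts after 16 hr compound exposure. Normalized to DMSO basal and 10 uM staurosporine as 100%; AC50 from Hill fits.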

[20] = Cellular Toxicity (caspase-3) Mesangial (AID 660); conditions: mesangial cells, normalized: DMSO 0%, 100 µM tamoxifen 100%; series mostly up to 91.7 µM;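 further: cells exposed to compound for 16 h before the caspase read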
Procedure, shortened: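 Human renal glomerular mesangial cells, 1000/well, 5 h at 37 C before 16 h compound treatment. Caspase-Glo 3/7 luminescence after 20 min; normalized to DMSO and 100 uM tamoxifen, AC50 from Hill fit.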

[21] = Cellular Toxicity (caspase-3) SK-N-SH (AID 661); conditions: SK-N-SH caspase-3 activation, qHTS, DMSO as zero, staurosporine as full; series mostly up to 91.7 µM
Procedure, shortened: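 Human SK-N-SH neuroblastoma cells, 1500/well, were exposed to compounds for 16 hours at 37 °C. Caspase-Glo 3/7 luminescence was normalized to DMSO (basal) and 10 uM staurosporine (100%), and AC50 came from a Hill fit.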

[22] = Cellular Toxicity (caspase-3) H-4-II-E (AID 663); conditions: H-4-II-E rat hepatoma, scaled: DMSO 0%, 100 µM tamoxifen 100%; series mostly up to 92.2 µM;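 further: cells exposed to compound for 16 hr before readout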
Procedure, shortened: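 Luminescence from caspase-cleaved aminoluciferin substrate, read 20 min after reagent addition, reports caspase 3/7 activation in rat H-4-II-E cells after 16 hr compound exposure. Normalized to DMSO (basal) and 100 uM tamoxifen (100%); AC50 from Hill fits.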

[23] = Cellular Toxicity (caspase-3) Hek293 (AID 664); conditions: HEK293 caspase-3 activation, DMSO = 0%, 100 µM tamoxifen = 100%; series mostly up to 92.2 µM;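 further: cells exposed to compound for 16 h at 37 °C before readout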
Procedure, shortened: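 HEK293 cells in complete medium treated 16 h at 37 °C, then Caspase-Glo 3/7 luminescence read after 20 min at room temperature. Normalized to DMSO and 100 uM tamoxifen; AC50 from Hill fit of concentration-response.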

CCC[CH2][Sn]([Cl])([Cl])[Cl]
inactive: Potency [1] > 92 µM | Potency [2] > 92 µM | Potency [3] > 92 µM | Potency [4] > 92 µM | Potency [5] > 92 µM | Potency [6] > 92 µM | outcome [7] | activity change, negative = cytotoxicity [8] 12.4% | activity change, negative = cytotoxicity [9] -25.6% | Potency [10] | Potency [11] | activity change, negative = cytotoxicity [12] -9.62% | outcome [13] | outcome [14] | caspase-3 activation [15] 1.34% | outcome [16] | outcome [17] | outcome [18] | outcome [19] | outcome [20] | outcome [21] | outcome [22] | outcome [23]
